Results published in ChEMBL document CHEMBL1157539, “Thousands of chemical starting points for antimalarial lead identification” (Nature, 2010).

Tests used:
Assay type in all cases: functional
Plasmodium falciparum [1] = assay: GSK_TCMDC: Inhibition of Plasmodium falciparum 3D7 in whole red blood cells, using parasite LDH activity as an index of growth. Test compounds present at 2uM
Plasmodium falciparum [2] = assay: GSK_TCMDC: Inhibition of Plasmodium falciparum Dd2 in whole red blood cells, using parasite LDH activity as an index of growth. Test compounds present at 2uM
HepG2 = assay: GSK_TCMDC: Percent inhibition of human HepG2 cell line. Test compounds present at 10uM.

Row | Structure (SMILES) | Inhibition (Plasmodium falciparum [1]) [%] | Inhibition (Plasmodium falciparum [2]) [%] | Inhibition (HepG2) [%]
1 | C#CCCC(=O)Nc1cccc(-c2cccc(-c3nc4cc(C(F)(F)F)ccc4[nH]3)c2)c1 | 90 | 45 | 14
2 | CC(C)OC(=O)c1ccc(NC(=O)N[C@@H](Cc2ccc(O)cc2)C(=O)NC2CCC(CCN3C4CCC3c3ccccc34)CC2)cc1.O=C(O)C(F)(F)F (stereo partly drawn) | 95 | 67 | 3
3 | Fc1ccc2[nH]c(-c3ccc(-c4ccc(CN5CCC(CCN6CCCCC6)CC5)cc4)s3)nc2c1.O=C(O)C(F)(F)F | 100 | 100 | 96
4 | O=C(Nc1ccc(-c2nc3ccc(NC(=O)c4ccc(Br)cc4)cc3[nH]2)cc1)c1ccc(Br)cc1 | 98 | 4 | 40
5 | O=C(CCCCCNC(=O)c1ccc(O)c(-c2ccc(Cl)c(Cl)c2)c1)NCCN1CCOCC1 | 95 | 0 | 0
6 | O=C(NCCNc1nc(NCCNC(=O)Nc2ccccc2)c2ccc(=O)n(-c3c(F)cccc3F)c2n1)Nc1ccccc1 | 94 | 87 | 1
7 | CC(C)COc1ccc(Cl)cc1Nc1nc(-c2nc3ccccc3[nH]2)cs1.Cl | 96 | 29 | 2
8 | CS(=O)(=O)Cc1ccc(Nc2nccc(-c3c(-c4cccc(C(=O)Nc5c(F)cccc5F)c4)nn4ccccc34)n2)cc1 | 96 | 92 | 85
9 | Cc1cc2c(NC(=O)NC3CCN(Cc4ccc(Cl)c(Cl)c4)CC3)cccc2cn1.Cl | 100 | 41 | 11
10 | CC(C)(C)C(Cn1ccnc1)NCc1c[nH]nc1-c1ccc(-c2ccccc2)cc1 (stereo not drawn) | 98 | 69 | 15
11 | O=C(NCC(CCCN1CCC(c2c[nH]c3ccccc23)CC1)c1ccccc1)Nc1ccc(Cl)c(Cl)c1 (stereo not drawn) | 100 | 64 | 38
12 | Cc1cc(N(C)C2CCN(C)C2)nc(Nc2ccc(Cl)cc2)n1 (stereo not drawn) | 100 | 88 | 8
13 | CN(C)c1c(CNCCCCCCNCc2ccc3ccccc3c2N(C)C)ccc2ccccc12.CS(=O)(=O)O | 100 | 51 | 100
14 | Cc1cccc2nc(-c3ccc(-c4ccc(CN5CCC(N)C5)cc4)s3)[nH]c12.O=C(O)C(F)(F)F (stereo not drawn) | 100 | 98 | 21
15 | CCOC(=O)c1cccc(NC(=N)Nc2nc(C)cc(NCCc3ccccc3)n2)c1 | 100 | 72 | 21
16 | CC(C)N(CCOc1ccc2c(c1)N(C(=O)Nc1cc(Br)cc(C(F)(F)F)c1)CC2)C(C)C.O=C(O)C(F)(F)F | 100 | 100 | 8
17 | O=C(Cc1c[nH]cn1)Nc1ccc(-c2ccc(-c3nc4ccccc4[nH]3)s2)cc1 | 90 | 34 | 44
18 | O=C1C(c2ccccc2)=C(Nc2ccc(OC(F)(F)F)cc2)c2ccccc21 | 96 | 96 | 18
19 | Cc1cc(N/N=C/c2cccc([N+](=O)[O-])c2)c2cc(F)ccc2n1 | 100 | 99 | 3
20 | CC(C)(C)c1ccc(N2C(N)=NC(N)=NC2(C)C)cc1.Cl | 93 | 0 | 27
21 | Brc1ccc(Nc2nc(NCc3ccccc3)c3ccccc3n2)cc1 | 100 | 99 | 24

Row | Structure (SMILES) | Inhibition (Plasmodium falciparum [1]) [%] | Inhibition (Plasmodium falciparum [2]) [%] | Inhibition (HepG2) [%]
22 | CCC(C)NC(=O)Cn1c2ncccc2c(=O)n1-c1ccc(C)cc1 (stereo not drawn) | 95 | 63 | 4
23 | O=C(Cc1ccc(NC(=O)c2ccc(O)c(-c3ccc(Cl)c(Cl)c3)c2)cc1)NCCN1CCCCC1 | 95 | 63 | 12
24 | COCCOc1ccc(C(F)(F)F)cc1NC(=O)Cc1c(F)cccc1Cl | 88 | 74 | 18
25 | CC1(C)[C@H]2CC[C@@H](CNc3nc(NCCc4c[nH]cn4)nc(Nc4ccc(Oc5ccccc5)cc4)n3)[C@@H]1C2 | 99 | 86 | 2
26 | CN1CCN(c2ccnc3ccc(NC(=O)Cc4ccc(OCc5ccccc5)cc4)cc23)CC1 | 100 | 89 | 6
27 | CCNC(=O)N[C@@H]1CN[C@@H](C#Cc2cc3c(Nc4ccc(OCc5cccc(F)c5)c(Cl)c4)ncnc3s2)C1 | 85 | 27 | 0
28 | Cc1ccc2c(c1)C1(CC(=O)N(CCc3scnc3C)C1=O)C(=O)N2Cc1ccccc1 (stereo not drawn) | 83 | 73 | 0
29 | CC(C)(C)C1CCc2nc(N)nc(N)c2C1.Cl (stereo not drawn) | 94 | 38 | 69
30 | O=C(O)C(F)(F)F.O=S(=O)(NCCN1CCCC1)c1ccc(-c2ccc(CNCc3ccccc3)cc2)cc1 | 99 | 28 | 47
31 | COc1c(CN2CCCC2)cccc1-c1cc2c(-c3ccc(C(=O)O)c(C(C)C)c3)ccnc2[nH]1.O=C(O)C(F)(F)F | 99 | 98 | 56
32 | Cc1ccc(S(=O)(=O)NC(=N)NC(N)=O)cc1 | 94 | 2 | 26
33 | Cc1cc(NCCC(=O)Nc2ccccc2)nc(NCc2ccccc2C)n1.O=C(O)C(F)(F)F | 100 | 57 | 6
34 | O=C(NC1CCN(Cc2ccccc2O)C1)c1cccc(C(F)(F)F)c1.O=C(O)C(F)(F)F (stereo not drawn) | 98 | 62 | 0
35 | COc1cccc(CNc2noc(-c3c(-c4ccccc4)noc3C)n2)c1OC | 97 | 86 | 0
36 | Cc1cccc(Nc2nc(NCCCCN)nc3cc[nH]c(=O)c23)c1.O=C(O)C(F)(F)F | 98 | 97 | 34
37 | COc1ccc(NC(=O)c2ccc(OCCCCCCCOc3ccc(C(=O)Nc4ccc(OC)c(N5CCN(C)CC5)c4)cc3)cc2)cc1N1CCN(C)CC1.O=C(O)C(=O)O | 96 | 91 | 98
38 | Br.CC1(C)NC(N)=NC(=N)N1OCCCOc1cc(Cl)ccc1Cl | 96 | 96 | 64
39 | Cc1cccc(C(=O)Nc2ccnc(N(C)CCCN(C)Cc3cccc(C#N)c3)c2)c1.O=C(O)C(F)(F)F | 92 | 12 | 1
40 | COc1cccc(CN2CCCC(OC(c3ccc(F)cc3)c3ccc(F)cc3)C2)c1O (stereo not drawn) | 95 | 95 | 8
41 | CC(C)N1CCN(CCCNc2c3ccccc3nc3ccccc23)CC1.Cl | 100 | 1 | 29
42 | Cl.O=S(=O)(c1ccc(OCc2ccc(Cl)cc2)cc1)c1cc2c(cc1O)CCN(C1CCC1)CC2 | 99 | 63 | 11

Row | Structure (SMILES) | Inhibition (Plasmodium falciparum [1]) [%] | Inhibition (Plasmodium falciparum [2]) [%] | Inhibition (HepG2) [%]
43 | CCC(CC)(Cc1ccccc1)NC(=O)[C@H](CC(C)C)Nc1ccc(C#N)c2ccccc12.O=C(O)C(F)(F)F | 90 | 73 | 57
44 | COc1ccc(Nc2nccc(N3CCC(NC(=O)c4cccc(C#N)c4)C3)n2)cc1 (stereo not drawn) | 92 | 93 | 6
45 | Cc1nnc2c(NC(=O)NC3CCCC3)cc3cc(-c4ccc(CN5CCCCC5)cc4)ccc3n12 | 99 | 93 | 100
46 | Cc1nc(-c2cccc(Nc3nccc(NCC(O)c4cccc(C(F)(F)F)c4)n3)c2)cs1 (stereo not drawn) | 100 | 99 | 14
47 | COc1cc(C(F)(F)F)cc2[nH]c(CNCCCNc3nc4ccccc4[nH]3)cc12 | 100 | 2 | 59
48 | CCCCNC[C@@H](O)[C@H](Cc1ccccc1)NC(=O)c1cc2c3c(c1)c(CC)cn3CCS(=O)(=O)N2C.O=CO | 99 | 98 | 0
49 | Cc1cnc(NCCc2ccc(F)cc2)nc1NCCC(=O)Nc1ccccc1.O=C(O)C(F)(F)F | 89 | 17 | 3
50 | COc1cc2c(cc1N1CC(C)NC(C)C1)N(C(=O)c1ccc(-c3ccc(-c4ncc[nH]4)cc3C)cc1)CC2 (stereo not drawn) | 98 | 58 | 7
51 | CC(C)COc1ccc(Cl)cc1Cc1nc(-c2nc3ccc(CN(C)C)cc3[nH]2)co1.Cl | 97 | 87 | 14
52 | O=C(NC1CCN(c2ccnc3cc(Cl)ccc23)C1)c1ccc(F)cc1.O=C(O)C(F)(F)F (stereo not drawn) | 94 | 97 | 26
53 | Cl.FC(F)(F)c1ccc(COc2cc(Cl)ccc2Cn2ccnc2)cc1 | 95 | 0 | 13
54 | CC[C@H](C)CNC(=O)c1ccnc(-c2cccc(CN3CCC(N4CCCC4)CC3)c2)c1.O=C(O)C(F)(F)F | 97 | 12 | 0
55 | O=C(NCc1cccc(F)c1)Nc1cccc(-c2cccc(-c3nc4cc(C(F)(F)F)ccc4[nH]3)c2)c1 | 93 | 32 | 55
56 | CC(C)NCC(=O)Nc1cccc(C(=O)Nc2cccc(C(F)(F)F)c2)c1 | 97 | 89 | 6
57 | CCC1(CC)NC(N)=NC(=N)N1OCc1ccc(Cl)c(Cl)c1.Cl | 94 | 49 | 49
58 | N#CC(c1ccc(F)cc1)c1ccc2c(C(F)(F)F)cc(C(F)(F)F)nc2n1 (stereo not drawn) | 97 | 89 | 9
59 | COc1ccc2ncc(F)c(CCN3CCC(CNCc4cccc5c4OCO5)CC3)c2n1.Cl | 93 | 37 | 39
60 | FC(F)(F)c1ccc(Nc2nnnc3ccccc23)cc1 | 90 | 82 | 3
61 | C[C@H](Cc1ccc(Oc2ccc(C[C@@H](C)NC[C@H](O)c3cccc(Cl)c3)cc2)cc1)NC[C@H](O)c1cccc(Cl)c1.Cl | 100 | 96 | 99
